Data from the supplement of paper PMC11732987, “Enantioselective OTUD7B fragment discovery through chemoproteomics screening and high-throughput optimisation” (Communications Chemistry, 2025).

Each molecule was assayed against T1, USP28 (UniProt Q96RU2) (assay: log2 ratio of Biotin-Ahx-Ub-VS probe labelling (fragment/DMSO); higher = less target engagement (more negative = stronger competition), active = hit call of the paper (q ≤ 0.05, log2 ratio ≤ -1)). Details: compound concentration: 200 uM; treatment time: 3 h.
T1 sequence (whole entry): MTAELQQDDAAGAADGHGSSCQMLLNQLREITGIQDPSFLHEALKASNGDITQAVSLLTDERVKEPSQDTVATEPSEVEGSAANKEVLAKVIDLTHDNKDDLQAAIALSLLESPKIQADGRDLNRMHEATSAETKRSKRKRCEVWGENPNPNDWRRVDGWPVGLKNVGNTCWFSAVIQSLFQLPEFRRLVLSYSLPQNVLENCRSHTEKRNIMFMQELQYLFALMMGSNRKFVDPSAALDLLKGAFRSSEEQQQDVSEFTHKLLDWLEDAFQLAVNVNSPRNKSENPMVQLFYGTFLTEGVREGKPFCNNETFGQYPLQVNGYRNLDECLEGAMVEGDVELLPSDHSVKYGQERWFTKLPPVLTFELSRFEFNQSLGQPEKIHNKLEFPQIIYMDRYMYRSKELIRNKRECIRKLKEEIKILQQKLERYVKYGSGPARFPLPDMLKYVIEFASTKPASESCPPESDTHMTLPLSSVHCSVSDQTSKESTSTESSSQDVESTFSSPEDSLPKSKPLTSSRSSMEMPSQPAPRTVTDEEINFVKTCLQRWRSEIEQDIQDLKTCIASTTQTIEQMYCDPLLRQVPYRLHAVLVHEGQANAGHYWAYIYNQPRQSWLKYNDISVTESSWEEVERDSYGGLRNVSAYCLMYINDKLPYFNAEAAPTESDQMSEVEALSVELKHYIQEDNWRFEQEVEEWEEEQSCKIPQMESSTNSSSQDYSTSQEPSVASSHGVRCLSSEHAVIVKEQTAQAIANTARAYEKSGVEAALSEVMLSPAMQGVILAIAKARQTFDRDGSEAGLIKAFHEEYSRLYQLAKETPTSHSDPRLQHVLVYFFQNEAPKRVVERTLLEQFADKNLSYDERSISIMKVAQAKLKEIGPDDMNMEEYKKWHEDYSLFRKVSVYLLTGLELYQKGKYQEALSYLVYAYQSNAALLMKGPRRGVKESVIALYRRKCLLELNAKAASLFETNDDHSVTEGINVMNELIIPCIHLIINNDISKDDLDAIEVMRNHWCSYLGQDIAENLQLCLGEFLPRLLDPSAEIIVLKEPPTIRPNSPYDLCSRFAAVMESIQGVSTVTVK
Procedure, shortened: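 HEK293T lysate (495 µg per sample, in Tris/CHAPS/IGEPAL buffer with protease inhibitors) was exposed in triplicate for 3 h to fragment at 200 µM or to vehicle, then to Biotin-Ahx-Ub-VS at 0.5 µM final for 1 h. Labelled DUBs were enriched on NeutrAvidin, digested with LysC and trypsin, and analysed by diaPASEF LC-MS/MS. Spectronaut label-free quantities were normalised to the global median, and values are average log2 ratios of fragment over vehicle from an unpaired t-test. Only proteins with ≥2 unique peptides were used.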

SMILES | log2 ratio of Biotin-Ahx-Ub-VS probe labelling
O=C(CCl)Nc1ccc(F)cc1Cl | -0.873 (inactive)
O=C(CCl)Nc1cccc2ncccc12 | -0.917 (inactive)
O=C(CCl)NC(Cn1ccccc1=O)c1ccccc1 (centres undefined) | -0.211 (inactive)
Cc1n[nH]c(=O)c2c(NC(=O)CCl)oc(C)c12 | -0.11 (inactive)
Cc1ccc(-c2nnc(C)[nH]2)c(NC(=O)CCl)c1 | -0.643 (inactive)
Cc1ccc(C)c(Oc2ccc(CNC(=O)CCl)cn2)c1.Cl | -0.765 (inactive)
Cc1nc(CN2CCCN(C(=O)CCl)CC2)no1.Cl | -0.00501 (inactive)
N#Cc1ccc(CNC(=O)CCl)cc1 | -0.49 (inactive)
CC(C)n1nccc1NC(=O)CCl | -0.651 (inactive)
CC(NC(=O)CCl)c1ccc2[nH]ncc2c1 (centres undefined) | -0.901 (inactive)
Cl.O=C(CN1CCN(C(=O)CCl)CC1)Nc1ccc(F)cc1 | 0.0845 (inactive)
CC(NC(=O)CCl)c1cnn(C2CC2)c1 (centres undefined) | -0.621 (inactive)
NC(=O)C(Cc1ccccc1)NC(=O)CCl (centres undefined) | -0.39 (inactive)
O=C(CCl)NC1CCN(C(=O)C2CCCCC2)CC1 | -0.257 (inactive)
Cc1cc(Cl)ccc1NC(=O)CCl | -0.682 (inactive)
COc1ccc(Cl)cc1NC(=O)CCl | -0.959 (inactive)
O=C(CCl)Nc1nnc(CC(F)(F)F)o1 | -0.479 (inactive)

SMILES | log2 ratio of Biotin-Ahx-Ub-VS probe labelling
O=C(CCl)N(C1=CCCCC1)C1CC1 | -0.185 (inactive)
Cc1ccc(CN(CCO)C(=O)CCl)cc1 | -0.569 (inactive)
CC(NC(=O)CCl)c1cccc2ccccc12 (centres undefined) | -0.501 (inactive)
O=C(CCl)N1CCCCC12CCOCC2 | -0.65 (inactive)
Cl.Cn1ncc2c1CCCC2NC(=O)CCl (centres undefined) | -0.57 (inactive)
COCC[C@@H](NC(=O)CCl)c1ccccc1 | -0.388 (inactive)
CN(C(=O)CCl)c1nc2ccccc2s1 | -0.444 (inactive)
O=C(CCl)N1CCC(C(=O)N2CCCCCC2)CC1 | -0.307 (inactive)
O=C(CCl)N1CCOC2(CCC2)CC1 | -0.346 (inactive)
O=C(CCl)NCCC1=CCCCC1 | -0.444 (inactive)
O=C(CCl)N(C1CCCC1)C1CCS(=O)(=O)C1 (centres undefined) | -0.36 (inactive)
Cc1noc(N2CCN(C(=O)CCl)CC2)n1.Cl | -0.444 (inactive)
COc1ccccc1C(C)NC(=O)CCl (centres undefined) | -0.666 (inactive)
O=C(CCl)N(Cc1ccsc1)C1CC1 | -0.283 (inactive)
O=C(CCl)N1CCC(S(=O)(=O)c2ccc(F)cc2)CC1 | -0.572 (inactive)
Cc1nc(CN2CCN(C(=O)CCl)CC2)cs1 | -0.543 (inactive)
O=C(CCl)N1CC2(CCOCC2)C1 | -0.375 (inactive)
